# According to PubChem BioAssay:
# Biological target: Follistatin (Homo sapiens) (UniProt P19883)
# Assay: follistatin binders on small-molecule microarrays, primary screen, biochemical, small-molecule microarray, 635/667 nm fluorescence (AID 1132)
# Conditions: FST binding, 635 nm fluorescence, higher = more signal
# Follistatin (Homo sapiens), sequence (P19883 whole entry, looked up): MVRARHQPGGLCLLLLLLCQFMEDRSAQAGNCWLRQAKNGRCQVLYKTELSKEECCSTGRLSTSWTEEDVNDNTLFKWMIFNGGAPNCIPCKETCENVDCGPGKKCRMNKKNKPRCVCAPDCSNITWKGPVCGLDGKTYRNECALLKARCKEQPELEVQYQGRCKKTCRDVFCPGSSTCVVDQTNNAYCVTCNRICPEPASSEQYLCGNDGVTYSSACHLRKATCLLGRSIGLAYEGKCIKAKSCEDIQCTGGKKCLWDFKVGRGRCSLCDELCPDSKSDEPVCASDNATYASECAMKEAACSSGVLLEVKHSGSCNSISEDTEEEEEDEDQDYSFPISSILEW
row,SMILES,composite z-score
1,CN1C(=O)C2C=CC(C(O)c3c(F)cccc3Cl)N(NC(=O)OC(C)(C)C)C2C1=O (configuration not stated),0.453
2,O=C1OCCC/C=C\[C@H]2OC34C=CCN(c5ccc6ccccc6c5)C(=O)[C@H]3N(CCCCCO)C(=O)[C@@H]4C12 (some centres not stated),-0.472
3,COc1ccc([Si](C)(C)[C@H]2[C@H](CC(=O)N3CCC[C@H]3CO)O[C@@]3(C(=O)N(Cc4cccc(N5CCOC5=O)c4)c4ccccc43)[C@@H]2C)cc1,1.42
4,COCC(=C=CC[C@H](O)c1cccc(OCCO)c1)CCO,1.32
5,C=CCC(OC(C)=O)[C@@H]1[C@@H](N(Cc2ccc(-c3cccc(C(F)(F)F)c3)o2)C(=O)c2cccc3ccccc23)c2cc(OCCCO)ccc2N1C(=O)Cc1ccc2ccccc2c1 (some centres not stated),0.37
6,COCCOC(=O)N1C(=O)[C@@]2(c3ccccc31)[C@H](C(=O)N1CCCCCCC1)[C@H]1C(=O)O[C@H](c3ccccc3)[C@H](c3ccccc3)N1[C@@H]2c1ccc(OCCO)cc1,1.58

# Biological target: Fibroblast growth factor 2 (Homo sapiens) (UniProt P09038)
# Assay: FGF2 binders on small-molecule microarrays, primary screen, biochemical, small-molecule microarray, 635/667 nm fluorescence (AID 1133)
# Conditions: small-molecule microarray binding, FGF2, fluorescence 635/667; higher = more signal
# Fibroblast growth factor 2 (Homo sapiens), sequence (P09038 whole entry, looked up): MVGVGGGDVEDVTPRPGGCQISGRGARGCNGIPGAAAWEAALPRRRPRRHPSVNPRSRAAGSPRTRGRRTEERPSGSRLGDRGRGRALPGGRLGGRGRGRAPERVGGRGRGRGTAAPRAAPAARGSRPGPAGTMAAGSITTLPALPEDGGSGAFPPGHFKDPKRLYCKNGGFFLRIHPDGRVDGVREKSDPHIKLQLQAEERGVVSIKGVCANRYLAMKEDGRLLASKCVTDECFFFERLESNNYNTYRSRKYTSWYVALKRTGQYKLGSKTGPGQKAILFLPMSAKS
row,SMILES,composite z-score
1,COC(=O)[C@@]1(Cc2ccc(OC)cc2)[C@H]2c3cc(C(=O)N4CCCC4)n(Cc4nc5ccccc5[nH]4)c3C[C@H]2CN1C(=O)c1ccccc1,-0.202
2,COc1ccc(NC(=O)O[C@H]2[C@H](OC(=O)c3cc4ccccc4[nH]3)[C@@H](OC(=O)c3cc4ccccc4[nH]3)[C@@H](OC)O[C@@H]2CO)cc1,1.38
3,C=C(CCCC)C(=O)CC[C@@H](OC(C)=O)c1ccc(CO)o1,1.8
4,O=C1[C@H]2C=C(I)[C@H](C[C@@H]2OCCCCO)[C@@]12CO2,-0.0868
5,COCCCNC(=O)[C@@]1(Cc2ccccc2)N=C(c2ccc(OCCCO)cc2)O[C@H]1c1ccccc1CN=[N+]=[N-],0.122
6,CN(C)CCCCCCNC(=O)[C@@H]1C[C@@H]2C(=O)N3CCC[C@H]3C(=O)N2[C@@H]1c1ccc(O)cc1,1.74
7,COc1ccc([C@H]2C[C@H]3C(Br)=C[C@@]2(CO)C(=O)[C@]32CO2)cc1,-0.441
8,C=CCNC(=O)[C@@H]1[C@H]2C(=O)O[C@H](c3ccccc3)[C@H](c3ccccc3)N2[C@H](c2ccc(OCCO)cc2)[C@@]12C(=O)N(C(=O)OCCOC)c1ccc(C#CCNC(N)=O)cc12,1.34
9,CS(=O)(=O)CCOC(=O)C1=CC(CCCO)=CC(c2ccc(CN3CCCC3)cc2)N(Cc2cccc(OC(F)(F)F)c2)C=C1C(=O)OCCS(C)(=O)=O (configuration not stated),0.964
10,COCCOC(=O)N1C(=O)[C@@]2(c3cc(C#CC4(O)CCCCCC4)ccc31)[C@H](C(=O)Nc1nc3ccccc3s1)[C@H]1C(=O)O[C@H](c3ccccc3)[C@H](c3ccccc3)N1[C@@H]2c1ccc(OCCO)cc1,1.58
11,[N-]=[N+]=Nc1ccccc1C[C@]1(C(=O)NCC(O)CO)N=C(c2ccc(OCCCO)cc2)O[C@H]1c1ccccc1 (some centres not stated),-0.839
12,[N-]=[N+]=NCc1ccccc1C[C@@]1(C(=O)NCC(O)CO)N=C(c2ccc(OCCCO)cc2)O[C@@H]1c1ccccc1 (some centres not stated),-0.287
13,C=CCN1C(=O)[C@]2(O[C@H](CCO)[C@@H]([Si](C)(C)c3ccc(OC)cc3)[C@@H]2C)c2cc(N(C=O)c3ccccc3)ccc21,-0.129
14,Cc1ccc(S(=O)(=O)N2C[C@@H](C(=O)O)[C@H](Sc3ccccc3)C[C@H]2c2ccccc2)cc1,-0.194
15,COC(=O)[C@]1(Cc2ccccc2)N=C(c2ccc(OCCCO)cc2)O[C@@H]1c1ccccc1N=[N+]=[N-],1.29
16,C=CC[C@]1(C(N)=O)N=C(c2ccc(OCCCO)cc2)O[C@H]1c1ccccc1,0.17
17,[N-]=[N+]=Nc1ccccc1[C@H]1OC(c2ccc(OCCCO)cc2)=N[C@@]1(Cc1ccccc1)C(=O)N1CCOCC1,1.66
18,O=C1NC(=O)C2C1C=CC(C(O)c1ccc(-c3ccccc3)s1)N2Nc1ccc(Cl)cc1Cl (configuration not stated),-0.91

row,SMILES,composite z-score
1,NCCCCCNC(=O)[C@H]1C[C@H]2C(=O)N3CCC[C@H]3C(=O)N2[C@H]1c1ccc(O)cc1,1.35
2,CC(=O)n1cc(C(O)C2C=CC3C(=O)NC(=O)C3N2Nc2ccccn2)c2ccccc21 (configuration not stated),-0.219
3,CO[C@H]1O[C@H](CO)[C@@H](OC(=O)Nc2cccc(F)c2)[C@H](OC(=O)Nc2ccccc2)[C@H]1OC(=O)Nc1ccccc1,1.12
4,CO[C@H]1O[C@H](CO)[C@@H](OC(=O)Nc2ccccc2-c2ccccc2)[C@H](OC(=O)Nc2ccccc2-c2ccccc2)[C@@H]1OC(=O)Nc1ccccc1-c1ccccc1,0.814
5,O=C(NCc1ccccc1)[C@@H]1c2ccccc2C(=O)N(C2Cc3ccccc3C2)[C@H]1c1ccc(CO)cc1,0.892
6,O=C1C2C=CC(C(O)c3ccc(-c4ccccc4)s3)N(Nc3ccccc3)C2C(=O)N1c1ccccc1 (configuration not stated),-0.413
7,Cc1c(NC(=O)/C(C#N)=C/c2cccc([N+](=O)[O-])c2)c(=O)n(-c2ccccc2)n1C,0.793
8,O=C1C2C=CC(C(O)c3c(F)cccc3Cl)N(Nc3ccccc3F)C2C(=O)N1c1ccccc1 (configuration not stated),0.793
9,NCCCCCCNC(=O)[C@H]1C[C@H]2C(=O)N[C@@H](Cc3ccccc3)C(=O)N2[C@H]1c1cccc(OCCO)c1,-0.044
10,CN(C)CCCC[C@@H]1NC(=O)[C@H]2C[C@@H](C(=O)NCCCCCN)[C@@H](c3cccc(OCCO)c3)N2C1=O,1.22
11,O=C(NCCN1CCOCC1)[C@@H]1c2ccccc2C(=O)N(Cc2cc(C(F)(F)F)cc(C(F)(F)F)c2)[C@H]1c1ccc(CO)cc1,-0.879
12,COc1ccc([Si](C)(C)[C@@H]2[C@@H](CC(=O)N3Cc4ccccc4C[C@H]3CO)O[C@]3(C(=O)N(Cc4cccc(N5CCC5=O)c4)c4ccccc43)[C@H]2C)cc1,1.01
13,CN1C(=O)C2C=CC(C(O)c3c(F)cccc3Cl)N(NC(=O)OC(C)(C)C)C2C1=O (configuration not stated),-0.174
14,O=C1OCCC/C=C\[C@H]2OC34C=CCN(c5ccc6ccccc6c5)C(=O)[C@H]3N(CCCCCO)C(=O)[C@@H]4C12 (some centres not stated),-1.06
15,COc1ccc([Si](C)(C)[C@H]2[C@H](CC(=O)N3CCC[C@H]3CO)O[C@@]3(C(=O)N(Cc4cccc(N5CCOC5=O)c4)c4ccccc43)[C@@H]2C)cc1,1.64
16,COCC(=C=CC[C@H](O)c1cccc(OCCO)c1)CCO,0.131
17,C=CCC(OC(C)=O)[C@@H]1[C@@H](N(Cc2ccc(-c3cccc(C(F)(F)F)c3)o2)C(=O)c2cccc3ccccc23)c2cc(OCCCO)ccc2N1C(=O)Cc1ccc2ccccc2c1 (some centres not stated),-0.129
18,COCCOC(=O)N1C(=O)[C@@]2(c3ccccc31)[C@H](C(=O)N1CCCCCCC1)[C@H]1C(=O)O[C@H](c3ccccc3)[C@H](c3ccccc3)N1[C@@H]2c1ccc(OCCO)cc1,1.88
